CIT2 TOR yeast: alters CIT2-GFP fluorescence in TOR pathway yeast screen | GFP response vs DMSO, % at 10 µM | 320,000 tested, 0.065% active | AID 2029 | S. cerevisiae CIT2-GFP strain, flow cytometry, 3 h; 100 means same as DMSO wells;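 active means GFP response relative to DMSO above a set limit, near the screen mean plus 3 SD, cut at about 150% in these data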;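 further: ratio of well median GFP fluorescence to mean of DMSO wells on the plate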
AGP1-GFP MLPCN: yeast TOR pathway AGP1-GFP modulation; S. cerevisiae AGP1-GFP multiplex flow cytometry, 3 h; GFP as percent of DMSO wells; GFP response vs DMSO, % at 10 µM; 320,000 tested, 0.02% active;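 active means GFP response relative to DMSO above a set limit, near screen average plus 3 SD, cut at about 150% in these data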;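 further: median GFP channel fluorescence of the gated AGP1 strain per well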
MEP2 TOR yeast: modulators of TOR pathway MEP2-GFP in S. cerevisiae; S. cerevisiae MEP2-GFP strain, flow cytometry GFP, 3 h; 100% = DMSO control level; 330,000 tested, 0.51% active; GFP response vs DMSO, % at 10 µM;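 active means GFP response versus DMSO above a set limit, roughly screen mean plus 3 SD, cut at about 180% in these data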;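 further: median GFP fluorescence of the barcode-gated MEP2-GFP cells per well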
RPL19A-GFP yeast: modulators of TOR pathway RPL19A-GFP in S. cerevisiae. S. cerevisiae RPL19A-GFP strain, flow cytometry, 3 h; active compounds read low. percent response vs DMSO, % at 10 µM. 330,000 tested, 0.3% active. AID 2025;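 active means percent response vs DMSO below 50%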;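 further: median channel GFP fluorescence of the barcoded RPL19A-GFP strain; ratio of sample median GFP to plate DMSO average so 100% = DMSO; lower means less RPL19A-GFP as with rapamycin TOR inhibition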
LAP4-GFP MLPCN: yeast TOR pathway LAP4-GFP modulation. GFP response vs DMSO, % at 10 µM. 320,000 tested, 0.34% active. AID 2023. S. cerevisiae LAP4-GFP multiplex, flow cytometry GFP, 3 h; median GFP as percent of DMSO wells;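 active means GFP response vs DMSO above a set limit, about the screen mean plus 3 SD, cut at about 150% in these data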
LAP4-GFP pick2: second confirmation of modulators of TOR reporter LAP4-GFP in yeast | shares compounds with LAP4-GFP MLPCN | GFP response vs DMSO, % at 10 µM | 590 tested, 20% active | S. cerevisiae LAP4-GFP strain, flow cytometry GFP, 3 h;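 active means GFP signal as percent of the solvent control above about 150%, meaning raised reporter expression, limit read from the data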;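 further: ratio of well median GFP fluorescence to plate DMSO mean so 100% = DMSO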
MEP2 cherry2: second confirmation of modulators of TOR reporter MEP2-GFP in yeast. shares compounds with LAP4-GFP MLPCN. S. cerevisiae MEP2-GFP strain, flow cytometry GFP, 3 h. GFP response vs DMSO, % at 10 µM. 590 tested, 10% active. AID 2622;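 active means GFP signal above 150% of the solvent control wells, that is a rise of more than half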;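 further: median channel GFP fluorescence of all gated yeast cells per well; ratio of median GFP to plate DMSO average so 100% = DMSO level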
RPL19A-GFP pick2: yeast RPL19A-GFP TOR reporter modulation, second cherry pick | shares compounds with LAP4-GFP MLPCN | S. cerevisiae RPL19A-GFP strain, flow cytometry GFP, 3 h; active compounds read low; 100% means same as DMSO wells | GFP response vs DMSO, % at 10 µM | 590 tested, 3% active | AID 2623;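 active means under 65% GFP response relative to DMSO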;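 further: median GFP channel fluorescence per well over the all cells gate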
CIT2-GFP pick2: second confirmation of modulators of TOR reporter CIT2-GFP in yeast. shares compounds with LAP4-GFP MLPCN. S. cerevisiae CIT2-GFP strain, flow cytometry GFP, 3 h; DMSO control wells read 100%. GFP response vs DMSO, % at 10 µM. 590 tested, 8% active;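 active means GFP response vs DMSO above about 150%, limit read from the data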;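 further: median green fluorescence per well over all gated yeast cells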
AGP1 GFP CP2: second confirmation of modulators of TOR reporter AGP1-GFP in yeast; AID 2643; 590 tested, under 10 active; S. cerevisiae AGP1-GFP strain, flow cytometry GFP, 3 h; percent response vs DMSO, % at 10 µM; shares compounds with LAP4-GFP MLPCN;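 active means over 150 percent of DMSO response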;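 further: median GFP channel fluorescence over all cells without mother daughter split; sample median GFP divided by mean DMSO control so 100% equals DMSO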
Yeast autofluor: counter-screen for compound autofluorescence in yeast s288c cells; 610 tested, under 10 active; S. cerevisiae s288c, 520 nm autofluorescence, flow cytometry, 3 h; active compounds read high; zero means same as solvent-only cells; fluorescence change (kMESF span) at 33 µM; AID 2757; shares compounds with LAP4-GFP MLPCN;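 active means fluorescence span over the dose series, or activity score, above about 33, limit read from the data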
Yeast autofl DR: yeast s288c autofluorescence artifact in dose response; shares compounds with LAP4-GFP MLPCN; S. cerevisiae s288c parental, compound autofluorescence, flow cytometry, 3 h; fluorescence change (span) at 33 µM; 110 tested, under 10 active; AID 488829;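 active means fluorescence change span, or the activity score built from it, above 25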
TORC1 bypass gr: stops wildtype yeast growth while TORC1 bypass cells still grow. S. cerevisiae BY4741 spot growth rating, 48-72 h; active compounds read low. growth rating (0-3) at 30 µM. 120 tested, under 10 active. AID 504456. shares compounds with LAP4-GFP MLPCN;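 active means growth rating at most 1 for wild type yeast while the TORC1 bypass strain still grows fully, rated 3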
An asterisk follows results filed as active; ? = inconclusive; · = no result shown. Shown are actives, neighbours in structure and some others; about 0.89% of the full set was active somewhere.

SMILES	CIT2 TOR yeast	AGP1-GFP MLPCN	MEP2 TOR yeast	RPL19A-GFP yeast	LAP4-GFP MLPCN	LAP4-GFP pick2	MEP2 cherry2	RPL19A-GFP pick2	CIT2-GFP pick2	AGP1 GFP CP2	others
CCOC(=O)c1ccc(NC(=O)Nc2ncc(Cl)cc2Cl)cc1	81.0	62.1	89.3	62.7	79.5	97.2	111.8	65.1	100.1	66.3
O=[N+]([O-])c1cc(CN2CCN(c3cccc(C(F)(F)F)c3)CC2)c2cccnc2c1O	114.2	·	115.8	88.3	213.6*	·	·	·	·	·	Yeast autofluor=0.91
Nc1nc(NCCOCCO)nc(Nc2cccc(F)c2)c1[N+](=O)[O-]	108.6	105.0	116.3	115.1	104.8	·	·	·	·	·
COc1ccc(N2C(=O)C(Cl)=C(Nc3c(C)n(C)n(-c4ccccc4)c3=O)C2=O)cc1	94.5	91.0	99.2	93.8	142.2	·	·	·	·	·	Yeast autofluor=0.4
CC(=O)Oc1ccc(/C=c2\sc3ncnn3c2=O)cc1	98.8	84.9	91.3	101.5	152.9*	·	·	·	·	·	Yeast autofluor=0.5
CN(C)c1oc(/C=C/c2cccs2)nc1S(=O)(=O)c1ccccc1	82.8	13.4	94.9	52.9	70.9	99.0	96.5	97.3	95.0	95.3
CCCCc1n[nH]c(=S)n1Cc1ccc(Cl)cc1	98.0	96.8	98.2	101.6	84.8	·	·	·	·	·
O=C(CNC(=O)c1ccccc1)OCC(=O)c1ccc(Cl)s1	90.7	83.2	108.8	95.6	189.8*	101.2	103.1	98.9	100.1	98.8
COCCCNc1nc(N)c([N+](=O)[O-])c(Nc2cccc(F)c2)n1	·	·	·	·	·	·	·	·	·	·	Yeast autofl DR=0.16;TORC1 bypass gr=3
CN(Cc1ccccc1C#N)S(=O)(=O)c1cccs1	102.5	100.9	106.0	110.3	98.7	·	·	·	·	·
Cc1oc2cc(O)ccc2c(=O)c1Oc1ccccc1	104.1	100.4	100.5	100.7	103.9	·	·	·	·	·
CSc1nnc2c3cc(F)ccc3n(C)c2n1	79.4	66.8	101.8	63.6	87.2	99.0	98.2	56.9*	96.1	61.5	Yeast autofluor=0.51;Yeast autofl DR=0.22;TORC1 bypass gr=3
COc1ccc2nc(C)c(C(N)=O)cc2c1	85.2	?	?	?	?	·	·	·	·	·
Oc1ccc(N=Nc2ccccc2)o1	111.6	95.7	96.8	111.5	164.8*	·	·	·	·	·	Yeast autofluor=0.41
CCOc1ccccc1C(=O)Oc1ccc2ccc(=O)oc2c1	95.9	94.5	105.2	104.6	97.5	·	·	·	·	·
Nc1nc(NCc2ccccc2)nc(Nc2cccc(F)c2)c1[N+](=O)[O-]	92.4	85.2	85.7	87.7	82.5	·	·	·	·	·	Yeast autofl DR=0.1;TORC1 bypass gr=3
COC(=O)CN(c1ccc(OC)cc1)S(=O)(=O)c1ccc(OC)c(OC)c1	104.1	100.5	103.1	98.7	103.0	·	·	·	·	·
CCOc1cc(N2CCOCC2)c(OCC)cc1NC(=O)c1[nH]c(C)c(C(C)=O)c1C	95.7	108.2	102.2	97.1	108.7	·	·	·	·	·
CNC(CC(=O)c1ccc([N+](=O)[O-])cc1)C(Cl)(Cl)Cl (configuration not stated)	81.4	86.3	82.2	79.5	194.8*	179.8*	188.0*	89.3	143.6	81.9	Yeast autofluor=2
Nc1nc(NCc2ccco2)nc(Nc2ccccc2)c1[N+](=O)[O-]	100.6	100.2	96.3	97.5	93.6	·	·	·	·	·
O=C(Nc1cccc(N=Cc2cc(Cl)cc(Br)c2O)c1)c1ccco1	93.4	90.1	96.3	94.7	128.0	·	·	·	·	·
CC(C(=O)Nc1ccc(F)cc1Cl)N(C)CCOc1ccccc1 (configuration not stated)	106.6	99.5	102.6	105.4	97.2	·	·	·	·	·
CCc1nnc(N/N=C/c2cc(Br)c(O)cc2O)n1N	108.5	101.0	109.9	104.5	95.0	·	·	·	·	·
O=C1NC(=Nc2ccccc2Cl)S/C1=C\c1cccc([N+](=O)[O-])c1	78.6	71.3	82.2	89.2	151.6*	142.3	98.2	92.5	121.0	82.7
CSc1ccc(NC(=O)N2CCC(C(=O)c3ccc(F)cc3)CC2)cc1	98.8	95.2	84.5	98.2	100.3	·	·	·	·	·
SMILES	CIT2 TOR yeast	AGP1-GFP MLPCN	MEP2 TOR yeast	RPL19A-GFP yeast	LAP4-GFP MLPCN	LAP4-GFP pick2	MEP2 cherry2	RPL19A-GFP pick2	CIT2-GFP pick2	AGP1 GFP CP2	others
Cc1cc(NC(c2ccc(Cl)cc2)c2ccc3cccnc3c2O)no1 (configuration not stated)	78.8	91.8	101.5	94.8	151.4*	·	·	·	·	·	Yeast autofluor=0
O=C1c2cccc3cccc(c23)C(=O)N1OS(=O)(=O)c1ccc(Br)cc1	107.8	108.1	104.2	106.5	99.0	·	·	·	·	·
CCN(CC)Cc1nc2c(c(=O)[nH]1)C1(CCCC1)Cc1ccccc1-2	91.8	102.0	92.2	102.1	103.0	·	·	·	·	·
CC(C)CN1CCN(Cc2cnc(-c3ccc(Cl)cc3)nc2)CC1CCO (configuration not stated)	86.5	80.9	152.3	62.0	96.5	102.9	111.5	100.4	98.4	102.5
COC(=O)CCC(=O)OC1(C)C(=O)C2=CN(C(CO)CO)C(c3ccc(OC)cc3)=CC2=C(Br)C1=O (configuration not stated)	88.2	102.2	102.5	99.9	98.0	·	·	·	·	·
O=C1NC(Cc2ccccc2)C(=O)Nc2ccc(Br)cc21 (configuration not stated)	106.0	103.1	109.4	108.7	100.4	·	·	·	·	·
COC(=O)c1nc(-c2ccccc2)n[nH]1	86.0	96.9	106.1	102.3	99.8	·	·	·	·	·
CCC(=O)OC1(C)C(=O)C2=COC(c3ccc(OC)cc3)=CC2=C(Br)C1=O (configuration not stated)	56.9	44.8	88.8	83.9	137.1	·	·	·	·	·
CCC(=O)Oc1oc(-c2ccccc2)nc1C=Nc1ccccc1OC	80.6	91.9	98.7	94.2	103.2	·	·	·	·	·	Yeast autofluor=0

Source: PubChem BioAssay
